Here are results for 95 compounds from PubChem BioAssay AID1851 (National Center for Advancing Translational Sciences (NCATS), 2009).

Among all 16,000 compounds or so, about 5,100 (32%) were called active. About 25% were inconclusive and are not listed. Calls come from the whole dose curve; as a rule, active = well fitted curve in the direction sought with a large enough effect; inconclusive = small, poorly fitted or top-dose-only effect, or effect the other way; inactive = no such curve, though single readings can be large or run the other way. This is one part of the list.
% is set by controls: 0 for no effect and ±100 for the full control effect.

Sequence of Cytochrome P450 3A4 (Homo sapiens) (P08684 whole entry, looked up): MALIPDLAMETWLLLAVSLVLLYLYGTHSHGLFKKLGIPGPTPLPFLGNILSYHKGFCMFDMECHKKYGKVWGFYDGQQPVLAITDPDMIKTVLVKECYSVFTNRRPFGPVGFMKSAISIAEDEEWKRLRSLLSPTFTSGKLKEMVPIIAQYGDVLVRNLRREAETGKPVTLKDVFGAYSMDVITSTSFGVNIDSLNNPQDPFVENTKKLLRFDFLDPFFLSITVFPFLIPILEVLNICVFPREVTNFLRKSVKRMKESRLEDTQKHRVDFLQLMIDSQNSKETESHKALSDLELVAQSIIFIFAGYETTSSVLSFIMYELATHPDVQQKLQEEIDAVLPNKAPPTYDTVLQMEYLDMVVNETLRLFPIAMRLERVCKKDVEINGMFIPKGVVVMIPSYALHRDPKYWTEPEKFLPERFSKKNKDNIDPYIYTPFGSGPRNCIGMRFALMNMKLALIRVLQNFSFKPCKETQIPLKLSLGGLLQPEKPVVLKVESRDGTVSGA

This assay concerns the target Cytochrome P450 3A4 (Homo sapiens) (UniProt P08684). Kind of assay: Cytochrome panel assay with activity outcomes. To be noted: recombinant CYP, pro-luciferin dealkylation, luminescence, p450-cyp3a4; series mostly up to 57.1 µM.
`CCN1C(=O)/C(=C/C=C2/SCCN2C)SC1=S`: the activity, negative = inhibition is 0.316% [at 2.29 µM] (inactive).

On to `Cc1ccc(C)n1C(Cc1ccccc1)C(=O)O` (stereo not given), for which the AC50 (commonly the midpoint of the concentration-response curve, whichever way the signal moves) was “inactive”.

Consider `COc1cc(C2C(C#N)=C(N)N(Nc3ccccc3)C3=C2C(=O)CC(C)(C)C3)ccc1OCc1cccc(F)c1` (stereo not given), for which the AC50 is 2.51 µM (active).

Regarding `C/C(CCc1ccc2c(c1)OCO2)=N\N=C1\NC(=O)CC(C(=O)Nc2ccccc2)S1` (stereo not given), the concentration at half-maximal activity (AC50) was 2.24 µM (active).

As for `COc1ccc(-n2c(C)n[nH]c2=O)cc1OC`, the AC50 result is “inactive”.

In the case of `Nc1nc(Cl)cc(NCCO)n1`, the activity, negative = inhibition is -4.92% [at 11.4 µM] (inactive).

In the case of `O=C(O)C[C@H](NC(=O)CP(=O)(O)O)C(=O)O.[NH-][C@@H]1CCCC[C@@H]1[NH-].[Pt]`, the activity, negative = inhibition was -3.72% [at 11.4 µM] (inactive).

On to `Cc1ccc(Oc2ccccc2/C=C2\SC(=O)N(C)C2=O)cc1`, for which the AC50 was 14.1 µM (active).

`Clc1ccc(CSc2ncnc3c2ncn3[C@@H]2CCCCO2)cc1`: the activity, negative = inhibition is 11.8% [at 11.4 µM] (inactive).

As to `COc1ccc(-c2csc(NC(=O)CCn3cnc4ccccc4c3=O)n2)cc1OC`, the AC50 was 11.2 µM (active).

As to `COc1cc(C2C(=O)N(C3CCCC3)CC(=O)N2Cc2ccco2)ccc1OC(C)C` (stereo not given), the AC50 was 8.91 µM (active).

For `CN(Cc1ccco1)c1ncnc2ccc(-c3ccccc3Cl)cc12`, the AC50 was 15.8 µM (active).

Take `COc1ccc(-n2c(=O)c(-c3cc(F)cc(F)c3)nc3cncnc32)cc1`: the AC50 was 12.6 µM (active).

Take `COc1ccc2c(c1)Cc1cc(N=[N+]([O-])c3ccc4c(c3)Cc3cc(OC)ccc3-4)ccc1-2`: the AC50 was 5.01 µM (active).

In the case of `Cn1c(=O)c(-c2cc(F)cc(F)c2)nc2cnc(N3CCOCC3)nc21`, the AC50 result is “inactive”.

As for `Cc1c(Br)c([N+](=O)[O-])nn1CC(=O)NCc1cccs1`, the activity, negative = inhibition is -4.17% [at 2.29 µM] (inactive).

Turning to `COc1ccc2[nH]cc(CCNc3ncncc3-c3c(C)noc3C)c2c1`, the AC50 is 0.794 µM (active).

Regarding `CC(C)Cn1c(-c2nn(C)cc2Cl)n[nH]c1=S`, the AC50 result is “inactive”.

Take `Nc1nc(SCCc2ccccc2)c2[nH]cnc2n1`: the AC50 was 2.51 µM (active).

Take `CC(CCc1ccccc1)NS(=O)(=O)c1ccccc1` (stereo not given): the AC50 entry is “inactive”.

On to `COc1ccc(NC(=O)N2CCCC3(CCNCC3)C2)cc1`, for which the half-maximal activity concentration (AC50) is 25.1 µM (active).

Regarding `O=C(Nc1cccc(C(F)(F)F)c1)c1ccc(Cn2cc(Br)cn2)o1`, the activity, negative = inhibition is -0.795% [at 2.29 µM] (inactive).

On to `Cn1c(Sc2ccc(-c3cccnc3)n2C)ccc1-c1cccnc1`, for which the AC50 was 0.631 µM (active).

Take `CC(C)(C(=O)c1cccnc1)c1cccnc1`: the AC50 is 1.26 µM (active).

For the compound `COCCn1c(=O)c(-c2ccc(Cl)cc2)nc2cnc(Nc3ccccc3)nc21`, the AC50 result is “inactive”.

Consider `CC(C)c1ccc(CNc2cc(N3CCCC3)ccc2[N+](=O)[O-])cc1`, for which the activity, negative = inhibition is -8.24% [at 2.29 µM] (inactive).

`CCOc1ccc(NC(=O)c2oc3ccccc3c2NC(=O)CC)cc1`: the AC50 was 15.8 µM (active).

Regarding `O=S1(=O)C=C(SCc2cccc(Cl)c2)Nc2ccccc21`, the concentration at half-maximal activity (AC50) is 2 µM (active).

On to `C#C[C@H](N)CCC(=O)O`, for which the AC50 entry was “inactive”.

In the case of `O=C(c1ccco1)N1CCC2(CC1)CN(Cc1cc(C(F)(F)F)cc(C(F)(F)F)c1)C2`, the AC50 entry was “inactive”.

Consider `CC(=O)OC[C@H]1O[C@@H](O/N=C(\C)CCC(=O)OC[C@@H]2O[C@H](C#Cc3ccccc3)C=C[C@@H]2Oc2ccc(C)cc2)[C@H](OC(C)=O)[C@@H](OC(C)=O)[C@H]1OC(C)=O`, for which the half-maximal activity concentration (AC50) is 3.16 µM (active).

For the compound `CCOc1cc(/C=N/NC(=O)CNc2cccc(C)c2)ccc1OC(=O)c1ccccc1`, the AC50 entry is “inactive”.

Turning to `N#CCCn1c(=O)cnc2cnc(OCc3ccccc3)nc21`, the AC50 entry is “inactive”.

`CC(=O)[C@H]1CC[C@@H]2[C@H]3CC=C4C[C@@H](O)CC[C@]4(C)[C@H]3CC[C@]12C`: the AC50 result is “inactive”.

On to `Nc1nc2c(c(=O)[nH]1)N[C@H](CCNc1ccc(C(=O)O)cc1)CN2`, for which the activity, negative = inhibition was -0.744% [at 11.4 µM] (inactive).

Consider `Cc1ccc(NC(=O)CSCC(=O)Nc2ccc(N3CCOCC3)c(Cl)c2)cc1`, for which the AC50 was 3.55 µM (active).

On to `CC(=O)Nc1sc2c(c1C(N)=O)CCCC2`, for which the AC50 result is “inactive”.

For the compound `CC1(C)[C@@H]2CC[C@]1(C)[C@@H](OC(=O)/C=C\c1ccccc1)C2`, the activity, negative = inhibition is -9.57% [at 11.4 µM] (inactive).

Take `Cn1ccnc1C[C@@](C)(O)c1ccccc1`: the activity, negative = inhibition was -4.26% [at 11.4 µM] (inactive).

For `CN(C)CCCn1c2c3ccccc3ccc2c2oc(=O)c3ccccc3c21`, the activity, negative = inhibition was 3.83% [at 11.4 µM] (inactive).

On to `O=c1c(-c2cc(F)cc(F)c2)nc2cnc(N3CCOCC3)nc2n1C1CC1`, for which the AC50 entry is “inactive”.

On to `CC(C)Cn1c(-c2ccc(Cl)cc2)cnc1SCC(=O)N1CCOCC1`, for which the activity, negative = inhibition is -5.92% [at 2.29 µM] (inactive).

With `CCCC[C@@H]1C[C@H]1C(NC(=O)c1ccco1)c1ccc(-c2ccccc2)cc1` (stereo not given in full), the half-maximal activity concentration (AC50) was 15.8 µM (active).

As for `O=C(Cc1ccc2c(c1)CCCC2)Nc1ccccc1Br`, the AC50 entry is “inactive”.

For the compound `Cc1ccc(S(=O)(=O)CC#CCOC(=O)c2ccc([N+](=O)[O-])cc2)cc1`, the half-maximal activity concentration (AC50) is 15.8 µM (active).

Turning to `O=C(Nc1cc2ccccc2oc1=O)C1CCCCC1`, the activity, negative = inhibition is 10.7% [at 2.29 µM] (inactive).

Turning to `CCOCCCNC(=O)CCS(=O)(=O)Cc1ccc(C)cc1`, the AC50 result was “inactive”.

For `CCC(=O)Nc1ncnc2ncn(C(=O)CC)c12`, the activity, negative = inhibition was -6.29% [at 11.4 µM] (inactive).

In the case of `CCS(=O)(=O)Nc1ccc(C2=NN(C(=O)c3ccco3)C(c3ccc(C)cc3)C2)cc1` (stereo not given), the AC50 is 3.98 µM (active).

With `COc1ccc(NC(=O)c2ccc(C)cc2Cl)c([N+](=O)[O-])c1`, the half-maximal activity concentration (AC50) is 20 µM (active).

Take `O=C(c1ccc(COc2ccc(F)cc2)o1)n1cccn1`: the AC50 result is “inactive”.

Take `CCOc1ccc(CC(C(N)=O)C(N)=O)cc1CN(C)C`: the activity, negative = inhibition was -4.85% [at 2.29 µM] (inactive).

Take `Cn1c(=O)c2[nH]c(CCC(=O)O)nc2n(C)c1=O`: the activity, negative = inhibition was -3% [at 11.4 µM] (inactive).

Regarding `CC(C)NC[C@H](O)c1ccc(NS(C)(=O)=O)cc1`, the AC50 result was “inactive”.

Turning to `NC(=O)CSc1nc2sc(-c3ccccc3)cc2c(=O)n1N`, the activity, negative = inhibition is -22% [at 2.29 µM] (inactive).

With `Cc1nc(Sc2ccccc2)c(C#N)cc1-c1ccccc1`, the AC50 result was “inactive”.

Regarding `CCOC(=O)Cn1c(-c2ccccc2)nc2ccccc2c1=O`, the AC50 result was “inactive”.

Consider `CCCC1c2c(ccc3ccccc23)Oc2ccc3ccccc3c21`, for which the activity, negative = inhibition is -11.1% [at 11.4 µM] (inactive).

As for `O=c1c(-c2cccc(Cl)c2)nc2cncnc2n1Cc1ccccc1`, the AC50 entry was “inactive”.

Consider `CC(=O)Nc1ccc(S(=O)(=O)N2CCN(c3nc(NC4CCCC4)c4ccccc4n3)CC2)cc1`, for which the concentration at half-maximal activity (AC50) is 3.16 µM (active).

Turning to `O=C(O)c1ccccc1Nc1cccc(OCc2ccc3ccccc3n2)c1`, the AC50 is 1.58 µM (active).

With `COc1ccccc1-n1c(SCC(=O)N2CCCC2)nc2cccnc21`, the AC50 was 15.8 µM (active).

On to `CN(C)C(=O)c1ccc(-c2cncnc2NCCc2cnc[nH]2)cc1`, for which the AC50 is 6.31 µM (active).

With `C[C@H](N[C@@H](C)COc1ccccc1)[C@H](O)c1ccc(O)cc1`, the activity, negative = inhibition was -12.4% [at 25.6 µM] (inactive).

Regarding `O=C(CCCC(=O)OCC(=O)c1ccc(Cl)cc1Cl)Nc1cc(C(F)(F)F)ccc1Cl`, the AC50 was 22.4 µM (active).

Consider `N[C@@H](Cc1ccnnc1)C(=O)O`, for which the activity, negative = inhibition is -3.75% [at 11.4 µM] (inactive).

For `O=C(CCCCCn1c(=O)[nH]c2ccsc2c1=O)NCc1ccc2c(c1)OCO2`, the AC50 is 0.631 µM (active).

Turning to `O=C(/C=C\c1ccccc1)c1ccccc1O`, the activity, negative = inhibition was -15.8% [at 11.4 µM] (inactive).

For `Cc1nc(-c2cccnc2)sc1C(=O)Nc1ccc(Cl)cc1`, the half-maximal activity concentration (AC50) is 14.1 µM (active).

In the case of `O=C1c2ccccc2S(=O)(=O)N1CCCCN1CCN(c2ncccn2)CC1`, the AC50 entry is “inactive”.

Consider `Cc1ccc(N=Nc2c(O)ccc3cc(S(=O)(=O)O)ccc23)cc1`, for which the activity, negative = inhibition is -19% [at 11.4 µM] (inactive).

As for `COc1ccc(O[C@H]2C=C[C@@H](c3ccccc3)O[C@H]2CO/N=C2/[C@H]3O[C@@H]3[C@@H](O)[C@H]3[C@H]2CCn2c(=O)n(-c4ccccc4)c(=O)n23)cc1`, the AC50 was 3.16 µM (active).

Turning to `Cn1cc(C(=O)OCC2CCN(CCNS(C)(=O)=O)CC2)c2ccccc21`, the AC50 entry is “inactive”.

In the case of `COCCNc1nc(-c2ccc(N(C)C)cc2)nc2ccccc12`, the concentration at half-maximal activity (AC50) is 12.6 µM (active).

For the compound `CCCn1nc2cc(C(=O)NCc3ccccc3OC)ccc2c1OCC`, the activity, negative = inhibition is -3.81% [at 2.29 µM] (inactive).

Turning to `N#Cc1c(-n2ccnc2)cccc1-n1ccnc1`, the AC50 was 2 µM (active).

In the case of `CN1CCCC2(CCN(C(=O)c3cccn3C)CC2)C1`, the AC50 result was “inactive”.

Take `Cc1cnc(CNc2nc(-c3ccc4c(c3)OCO4)nc3ccccc23)cn1`: the half-maximal activity concentration (AC50) was 0.794 µM (active).

For the compound `Cc1cnc(CNc2ccnc(-c3cccc(NS(C)(=O)=O)c3)n2)cn1`, the AC50 was 15.8 µM (active).

`CN(C)[C@@H]1C(=O)C(C(N)=O)=C(O)[C@]2(O)C(=O)C3=C(O)c4c(O)ccc(Cl)c4[C@H](O)[C@H]3C[C@@H]12`: the AC50 result is “inactive”.

For the compound `CCOC(=O)COc1c(C=O)cc(Br)cc1OC`, the AC50 result is “inactive”.

With `CC(C)C12CN3CC(C(C)C)(CN(C1)C3c1ccco1)C2=O` (stereo not given), the activity, negative = inhibition is -2.45% [at 2.29 µM] (inactive).

`CCCN1CCC(=NNC(=O)c2ccc(Br)o2)CC1`: the activity, negative = inhibition was 11.6% [at 2.29 µM] (inactive).

On to `COc1ccc(COc2ccsc2C(=O)Nc2ccc(Cl)c(Cl)c2)cc1`, for which the AC50 was 7.08 µM (active).

With `Cc1cc(Br)ccc1NCc1ccccn1`, the half-maximal activity concentration (AC50) is 15.8 µM (active).

For the compound `O=C(Cn1cnc([N+](=O)[O-])n1)N/N=C/c1ccccc1O`, the AC50 result was “inactive”.

On to `O=c1c(-c2ccccc2)c(O)c2cccc3c2n1CCC3`, for which the AC50 entry is “inactive”.

As for `Cc1cc(NC(=O)c2ccccc2Cl)c(C(C)C)cc1O`, the AC50 is 25.1 µM (active).

As to `CCCCN=C1N/C(=C\c2ccco2)C(=O)N1c1ccccc1`, the AC50 result was “inactive”.

In the case of `CCC/C=C(\CCC)C(NC(=O)c1ccc(C(F)(F)F)cc1)c1ccccc1` (stereo not given), the AC50 was 15.8 µM (active).

For `COc1ccc(-n2c(=O)c(-c3ccc(Cl)cc3)nc3cncnc32)cc1`, the half-maximal activity concentration (AC50) was 15.8 µM (active).

Consider `Nc1nc(SC/C=C\c2ccccc2)c2[nH]cnc2n1`, for which the concentration at half-maximal activity (AC50) was 2.51 µM (active).

Turning to `CN(C)c1ncc2nc(-c3ccc(F)cc3)c(=O)n(CCC#N)c2n1`, the AC50 result was “inactive”.

Turning to `Cc1nc2cnc(Oc3ccccc3)nc2n(Cc2cccs2)c1=O`, the AC50 was 10 µM (active).

Take `COc1ccc(-c2nc3cnc(OC)nc3n(Cc3cccc(OC)c3)c2=O)cc1`: the concentration at half-maximal activity (AC50) is 2.51 µM (active).
